# Screening results: PubChem, National Center for Advancing Translational Sciences (NCATS)
# PINK1 expr mod = PINK1 expression modulation; PINK1 immunofluorescence, high-content cytometry, 24 h; Potency, µM (series often up to 76.6 µM), without a hit: at the highest dose activation (PINK1 increase), actives largely listed as activators; hit rate 0.2% among 410,000; AID 624263; active = well fitted activation curve with a large enough effect; inconclusive = small, poorly fitted or top-dose-only effect; cell line not stated here; note: potency is the fitted concentration of half-maximal effect; % of control where 0% means no effect; nearly all actives have a fitted effect of over 65% in size
#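 Fluorescence from anti-PINK1 antibody, together with nuclear and cell stains, was scanned on a laser-scanning cytometer. Before staining, stable-line cells were incubated 24 hours with compounds at 5 concentrations; primary antibody 12 h at 10 degrees C.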
# MmCpn inh = inhibitors of Methanococcus maripaludis chaperonin TRiC (MmCpn); AID 504842; Potency, µM (series often up to 76.9 µM), for inactives: top-dose activity, negative = inhibition, actives largely listed as inhibitors; purified Mm-Cpn ATPase, ADP Transcreener TR-FRET; hit rate 0.031% among 330,000; note: potency is the fitted concentration of half-maximal effect; % is set by controls: 0 for no effect and ±100 for the full control effect; nearly all actives have a fitted effect of over 80% in size
#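 TR-FRET (320 nm excitation; 590 and 665 nm emission) reports ADP made from 10 uM ATP by 25 nM enzyme; compounds were preincubated 10 min, reaction run 30 min, both at 37°C.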
# S-ASM inh = human S-ASM enzyme inhibition; P17405; placental ASM, HMU-PC fluorogenic substrate, 60 min; Potency, µM (highest dose often 57.5 µM), for the others: at the highest dose activity change, negative = inhibition, usual class: inhibitors; hit rate 0.006% among 340,000; note: potency is the fitted concentration of half-maximal effect
# Target sequence (P17405 47-631 limits assumed): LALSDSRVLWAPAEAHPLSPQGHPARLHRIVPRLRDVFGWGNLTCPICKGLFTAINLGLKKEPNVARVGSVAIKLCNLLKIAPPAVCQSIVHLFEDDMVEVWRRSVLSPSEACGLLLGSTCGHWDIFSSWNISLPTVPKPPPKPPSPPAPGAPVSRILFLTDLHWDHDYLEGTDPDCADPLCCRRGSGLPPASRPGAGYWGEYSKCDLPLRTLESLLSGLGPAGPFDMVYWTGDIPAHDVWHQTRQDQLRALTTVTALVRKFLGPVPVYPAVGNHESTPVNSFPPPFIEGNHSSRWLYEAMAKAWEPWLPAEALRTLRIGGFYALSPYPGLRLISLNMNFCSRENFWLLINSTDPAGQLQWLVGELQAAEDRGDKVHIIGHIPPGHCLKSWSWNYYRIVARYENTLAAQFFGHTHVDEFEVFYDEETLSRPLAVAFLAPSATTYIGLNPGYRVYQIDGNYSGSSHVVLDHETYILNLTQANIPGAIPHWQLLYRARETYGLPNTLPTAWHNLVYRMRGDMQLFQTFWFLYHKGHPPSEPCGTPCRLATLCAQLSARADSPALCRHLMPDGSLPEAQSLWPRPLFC
#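 Human placenta-derived ASM enzyme was preincubated with compound for 10 minutes at room temperature, then given fluorogenic substrate HMU-PC0 (9 uM final) for 60 minutes at 37 °C; a pH 10 stop preceded fluorescence reading at Ex 386/Em 447 nm.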
# 12-LOX inh = ALOX12 (human) lipoxygenase inhibition. P18054. purified 12hLO, xylenol orange hydroperoxide absorbance. Potency, µM (highest dose often 108 µM), for the others: top-dose activity change, negative = inhibition, most hits filed as inhibitors. hit rate 1.1% among 580,000; note: potency is the fitted concentration of half-maximal effect; % is set by controls: 0 for no effect and ±100 for the full control effect
#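 Hydroperoxide product was detected by ferrous iron/xylenol orange as the 573 to 405 nm absorbance ratio. Arachidonic acid at 40 uM (final) was turned over for 30 min at room temperature by 150 nM human 12hLO, pH 7.0 Hepes buffer, after 15 min compound preincubation.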
# p53 reactivator = re-activators of mutant p53; H1299 p53-A138V BP100-luciferase reporter, luminescence, 24 h; Potency, µM (highest dose often 92.2 µM), without a hit: at the top dose activity change, positive = activation, most hits filed as activators; hit rate 0.063% among 320,000; AID 504706; note: potency is the fitted concentration of half-maximal effect; % of control where 0% means no effect; nearly all actives have a fitted effect of over 45% in size
#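 H1299 (p53-null), stable ts p53-A138V + BP100-Luc; 1000 cells/well, Opti-MEM/10% FBS; cpd 4 pt, 1:5; 24 h, 37 deg C, 5% CO2; detection reagent 10 min RT; luminescence.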
# CCT chaperon mod = modulators of cytosolic chaperonin (CCT/TRiC) activity; purified chaperonin ATPase assay, HTRF ADP detection, 30 min; activity change, % (test concentration not listed), hits read low; hit rate 0.3% among 360,000; in the data active = activity change below about -30%; note: % is set by controls: 0 for no effect and ±100 for the full control effect
#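 TRiC (40 or 20 nM final, by batch activity) in 30 mM Tris pH 7.4, 100 mM KCl, 5 mM MgCl2, 1 mM DTT was treated with compound at 76 uM single dose, then 10 uM ATP, 30 min at 37 °C. ADP was read by HTRF Transcreener.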
# * = called active by the depositor; i = inactive; ? = inconclusive; · = not tested or not shown; ! = not active in a repeat; [ ] = dose if it differs, or a comment. A selection: hits, their analogues and other compounds. The true share with any hit is near 1.4%. Unless noted, calls come from the whole dose curve; as a rule, active = well fitted curve in the direction sought with a large enough effect; inconclusive = small, poorly fitted or top-dose-only effect, or another doubt; inactive = no such curve, though single readings can be large; an effect the other way counts as inactive or inconclusive.
SMILES,PINK1 expr mod,MmCpn inh,S-ASM inh,12-LOX inh,p53 reactivator,CCT chaperon mod
C=CCOC(=O)C1=C[C@H](c2cn(C(C)=O)c3ccccc23)C[C@H](OCc2ccc(CO)cc2)O1,0%,·,-3%,40µM*,-2%,-5
Cc1oc2cc(OCC(=O)NC3(C)CCS(=O)(=O)C3)ccc2c(=O)c1Oc1ccccc1 (configuration not stated),·,·,·,-19%,·,·
COc1ccc2c(-c3ccc(OCCN4CCOCC4)cc3)c(-c3ccccc3OC)sc2c1,1%,32µM*,?,·,1%,-1
COc1cc(OC)cc(C(=O)N2CCC3(C2)NC(=O)N(Cc2ccc(Cl)cc2)C3=O)c1 (configuration not stated),·,·,·,-23%,·,·
COC(=O)C1=C(C)N(Cc2ccc(Cl)cc2)C(=S)NC1c1ccccc1 (configuration not stated),·,·,·,40µM*,·,·
CC(=O)c1c(N2CCN(Cc3ccccc3)CC2)[nH]c(-c2ccccc2)nc1=S,·,-2%,1%,40µM*,14%,-3
O[C@@H]1C[C@@H](c2nc(Cc3ccc(F)cc3Cl)no2)N(Cc2cc3ccccc3o2)C1,·,·,·,-11%[176 µM],·,·
O=C(COc1ccc(Cl)cc1)Nc1sc2c(c1C(=O)Nc1cccc(Cl)c1)CCCC2,1%,·,·,?,·,·
O=C(COC(=O)/C=C/c1ccc(OC(F)F)cc1)NC1CCCC1,0%,-1%,1%,40%,-5%,-117*
CN(C)c1ccc2ncccc2c1,·,·,·,5µM*,·,·
COc1cc(COC(=O)c2cnc(C)cn2)c(OC)cc1Br,0%,-1%,5%,?,-1%,-52*
COC(=O)c1c(C)sc(-c2c(-c3ccc4c(c3)OCCO4)[nH]c3c2c(=O)n(C)c(=O)n3C)c1O,15%,·,·,-21%,·,·
COCCN(Cc1ccc(F)cc1)Cc1cc(=O)n2c3c(sc2n1)CCCC3,·,·,·,-5%,·,·
Cc1cc(C(F)(F)F)c(C#N)c(SCC(=O)Nc2nc3cc(Br)ccc3s2)n1,14µM*,-8%,-18%,?,?,-4
CC1(CCBr)C(=O)N(c2ccccc2)c2ccccc21 (configuration not stated),2%,-4%,3%,-20%,-4%,2
COc1ccc(-n2c(CCc3ccccc3)n[nH]c2=S)cc1,-1%,4%,-3%,?,6%,-1
Cc1ccc(-c2nc3ccc(C)cn3c2Cc2ccsc2)cc1,11%,·,·,?,·,0
COc1ccccc1C1/C(=C(/O)c2ccccc2)C(=O)C(=O)N1CCO (configuration not stated),-1%,-2%,4%,?,-3%,-1
O=C(Nc1ccc2oc(C3CC3)nc2c1)c1ccc(=O)[nH]n1,·,·,·,-7%,·,·
CCOc1cc(/C=C(\C#N)C(=O)Nc2cccc(C(=O)O)c2)cc(Br)c1OC(=O)c1ccc(OC)cc1,3%,0%,?,45µM*,-21%,0
COc1ccc(CC(C(=O)Nc2ccc(OC)cc2)c2nn[nH]n2)cc1 (configuration not stated),-1%,1%,-3%,4.5µM*,-1%,1
Cn1c(=O)c2c(ncn2CCC(=O)Nc2cccc(F)c2)n(C)c1=O,·,·,·,16%,·,·
Cc1cc(C)nc(SCNC(=O)c2ccc(F)cc2)n1,-2%,-2%,0%,-2%,6%,-32*
CN(C)Cc1nc2ccccc2c(=O)n1Cc1nc(-c2cccc([N+](=O)[O-])c2)cs1,0%,-9%,-2%,3%,-3%,1
CCOC(=O)CSc1nc2c(cnn2-c2ccc(F)cc2)c(=O)[nH]1,0%,1%,3%,2%,-4%,0
NC(=O)CSc1nnc(-c2cc3ccccc3o2)n1Cc1ccccc1,0%,7%,0%,0%,-10%,-62*
CCOC(=O)C1=C(Cc2ccc(OC)cc2)C(=O)c2ccccc2C1=O,21%[38.3 µM],-3%,-4%,·,-15%,-10
CN(C)c1ccc(-c2[nH][nH]c(=O)c2NC(=O)c2ccc3ccccc3n2)cc1,15%,·,·,-6%,·,-1
N#Cc1nc(-c2cccc3ccccc23)oc1NCc1ccc2c(c1)OCO2,·,·,·,32µM*,·,·
CCCn1c(NC(=S)Nc2ccccc2)nc2ccccc21,3%,-1%,-8%,22µM*,?,0
